NIH3T3 tox – NIH 3T3 cell cytotoxicity; 4.3% of 94,000 active; Potency, µM (series often up to 96.7 µM), inactives show at the top dose activity change, negative = cytotoxicity, actives largely listed as inhibitors; NIH 3T3 viability, CellTiter-Glo ATP luminescence, 48-72 h; further: nearly all actives have a fitted effect of over 55% in size
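Cells were seeded at 400 per well, treated with pin-transferred compound, and kept 48 or 72 hr at 37 °C before CellTiter-Glo addition and luminescence imaging of cellular ATP.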
GPT2 inh – GPT2 alanine aminotransferase inhibition | Recombinant GPT2, coupled pyruvate oxidase/HRP Amplex Red fluorescence | 0.25% of 100,000 active | Q8TD30 | Potency, µM (titrated, usually from 57.7 µM), for the others: at the highest dose activity change, negative = inhibition, actives largely listed as inhibitors; further: nearly all actives have a fitted effect of over 60% in size
Target sequence (Q8TD30 whole entry, looked up): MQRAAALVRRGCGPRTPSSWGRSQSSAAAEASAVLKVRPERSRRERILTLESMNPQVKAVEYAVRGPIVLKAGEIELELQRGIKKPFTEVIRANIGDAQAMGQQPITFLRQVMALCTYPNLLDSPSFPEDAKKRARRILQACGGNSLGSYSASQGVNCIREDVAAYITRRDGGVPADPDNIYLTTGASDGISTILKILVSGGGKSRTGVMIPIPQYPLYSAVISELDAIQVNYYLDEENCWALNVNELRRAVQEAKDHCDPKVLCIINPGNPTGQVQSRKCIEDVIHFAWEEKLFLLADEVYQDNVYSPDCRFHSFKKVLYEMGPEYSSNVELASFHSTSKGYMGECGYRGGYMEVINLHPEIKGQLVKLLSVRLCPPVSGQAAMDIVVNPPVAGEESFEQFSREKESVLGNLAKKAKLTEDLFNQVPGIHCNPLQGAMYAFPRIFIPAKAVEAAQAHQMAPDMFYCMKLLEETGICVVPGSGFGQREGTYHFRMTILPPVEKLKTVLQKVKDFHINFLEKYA
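Inhibition is scored from Amplex Red fluorescence generated when pyruvate oxidase and HRP act on pyruvate released by GPT2. Reactions contain 10ng/uL enzyme, 250uM a-KG and 2mM L-alanine and run 30 min at room temperature.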
HEK293 tox – kills HEK 293 cells | Potency, µM (doses to about 115 µM), for the others: at the top dose activity change, negative = cytotoxicity, hits mostly inhibitors | 6.6% of 94,000 active | AID 1345083 | HEK 293 viability, ATP luminescence (CellTiter-Glo), 48-72 h; further: nearly all actives have a fitted effect of over 60% in size
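qHTS cytotoxicity; HEK 293, 250 cells/well; compound pinned; 48 or 72 hr, 37 degree Celsius, 5% CO2, 95% humidity; CellTiter-Glo, 10 min RT; luminescence (ATP).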
hNpr1 antagonist – antagonists of human natriuretic peptide receptor Npr1 | 1.6% of 76,000 active | P16066 | Potency, µM (top dose mostly 46.3 µM), without a hit: at the highest dose activity change, negative = inhibition, usual class: inhibitors | HEK293 hNpr1 GloSensor cGMP, ANP-stimulated luminescence | AID 1347048; calls by dose curve; further: nearly all actives have a fitted effect of over 60% in size
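HEK293 cells stably expressing human Npr1 and cGMP GloSensor pGS-40F, loaded 2 h with 2% GloSensor reagent, given compound 30 min at room temperature. Luminescence read before and 20 min after 0.1 nM hNppA.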
Luciferase inh – inhibitors of firefly (Photinus pyralis) luciferase; 2.5% of 76,000 active; Potency, µM (doses to about 115 µM), most hits filed as inhibitors; AID 1347043; purified P. pyralis luciferase, luminescence, biochemical; further: nearly all actives have a fitted effect of over 65% in size
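Cell-free enzyme assay, 10nM P. pyralis luciferase, luciferin and ATP each at 10uM. Inhibition profiled over a 6-point titration, read as luminescence.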
* = called active by the depositor; i = inactive; ? = inconclusive; / = no result given; [ ] = dose if it differs, or a comment. A selection: hits, their analogues and other compounds. The true share with any hit is near 10%. Unless noted, the call rests on the fitted dose curve; in most records, active means well fitted curve in the direction sought with a large enough effect; inconclusive means small, poorly fitted or top-dose-only effect, or another doubt; inactive means no such curve, though single readings can be large; an effect the other way counts as inactive or inconclusive. On the % scale 0 is the no-effect control and ±100 the full control effect; potency means the concentration at half of the fitted maximal effect.

SMILES | NIH3T3 tox | GPT2 inh | HEK293 tox | hNpr1 antagonist | Luciferase inh
Cc1ccc(CC(=O)NC2CCN(c3cc(-c4cccs4)[nH]n3)C2)cc1 (configuration not stated) | ? | ? | ? | -22.9% | i
O=C(NCC1CC1)c1nc2cccnc2n(C2CC2)c1=O | -25.8%[138 µM] | i | -18.1%[172 µM] | / | /
CN(Cc1cc(C[C@@H]2C[C@H](NCc3cccnc3)C2(C)C)no1)c1ccccc1 | ? | -3.6%[88.5 µM] | 63.1µM* | ? | i
C[C@]12CC[C@H](O)CC1=CCN(Cc1cccc(OC(F)(F)F)c1)C2 | -25.2% | / | ? | / | /
COc1ccc(CC(=O)NC2CCN(c3nccc(Nc4ccccc4OC)n3)CC2)cc1 | ? | i | ? | / | /
CCN1c2cc(C(=O)Nc3ccc(Cl)c(Cl)c3)ccc2C(=O)N2CCCCCC21 (configuration not stated) | 44.7µM* | i | ? | -2.3% | i
Cc1ccsc1C(=O)N1CCCC2(CC1)CN(C)C(=O)O2 (configuration not stated) | -3.6% | 0.5% | -4.8% | / | /
CN(C)C(=O)c1ccnc(-c2nnc3ccc(NC4CCCCC4)nn23)c1 | ? | -10.9%[88.5 µM] | 0.8%[172 µM] | 4.2%[70.6 µM] | i
Cc1ccc(C(=O)Nc2ccc(CN3CCN(C)CC3)c(C(F)(F)F)c2)cc1C#Cc1cnc2[nH]ncc2c1 | / | 1.0% | / | / | /
Cc1ccccc1-c1cc(C(=O)NCc2cccnc2)c2c(c1)ncn2C | ? | ? | -24.8%[172 µM] | -4.8%[70.6 µM] | i
C=CCO[C@@H]1CCN2C(=O)c3cc(-c4ccccc4)ccc3NC(=O)[C@H]12 | -25.8%[174 µM] | i | -25.8%[172 µM] | -8.7%[70.6 µM] | i
CCCN(C)c1nccnc1OC1CCN(C(=O)C2CC2)C1 (configuration not stated) | ? | i | -23.1% | -1.8% | 39.8µM*
O=c1n(-c2ccc([N+](=O)[O-])cc2)nc2n1CCN(Cc1ccc(OC(F)(F)F)cc1)C2 | ? | i | 35.5µM* | 17.8µM* | i
COc1ccc(-c2noc(CCCC(=O)N3CCCn4nc(-c5ccc(F)cc5)cc4C3)n2)cc1OC | ? | i | 31.6µM* | / | /
O=C(Nc1cccnc1)c1nc2c(o1)CCN(Cc1cccs1)CC2 | ? | -29.8%[88.5 µM] | 89.1µM* | -19.2%[70.6 µM] | ?
COc1ccc(C(=O)N2CCC(c3noc(COc4ccc(C)cc4)n3)CC2)cn1 | ? | -5.0% | ? | / | /
OC[C@@H]1CNC[C@H]1C1CCN(Cc2ccc(F)c(Br)c2)CC1 | 35.5µM* | 3.6% | ? | 7.1% | i
Cc1ccc([S+](=O)([O-])N2CCCC2C(=O)N2CCC(c3nc4ccncc4[nH]3)C2)cc1 (configuration not stated) | 0.3% | -1.9% | 4.4% | / | /
COc1ccc2[nH]c3c(c2c1)CCNC31CCN(C(=O)c2sccc2C)CC1 | -30.7% | 3.8% | ? | ? | i
CC(C)C[C@@H]1N[C@H](C(=O)NCc2ccc(C#N)cc2)Cc2c[nH]c3cccc1c23 | 25.1µM* | -17.3%[88.5 µM] | 56.2µM* | -11.0%[70.6 µM] | i
C/C=C(/C)C(=O)O[C@@H]1C[C@@H](OC(=O)/C(C)=C\C)[C@@]2(C)C3C(=O)C=C(C)C2C3C1(C)C | / | -0.4%[27.3 µM] | / | / | /
CCNC(=O)OC1CCN(C(=O)CC(C)C)CC(=O)N(C)c2ccccc21 (configuration not stated) | ? | / | 1.4% | / | /
COc1ccc(-c2cc3c(=O)n(CCNC(=O)c4ccc(OC)nc4)ccn3n2)cc1 | -1.5% | i | i | 0.3% | ?
COCCN1C(=O)c2ccccc2C(C(=O)N2CCN(c3ccccc3)CC2)C12CCCC2 (configuration not stated) | -4.5% | -29.8% | ? | 0.9% | i
CCc1nc2c(c(-c3ccc(Cl)cc3)n1)CN(Cc1cccc3ccccc13)CC2 | 31.6µM* | i | 79.4µM* | 0.4% | i
SMILES | NIH3T3 tox | GPT2 inh | HEK293 tox | hNpr1 antagonist | Luciferase inh
CC(C)NC(=O)C[C@@H]1CCNC[C@@H]1Cc1cc(-c2ccc(C(C)(C)C)cc2)on1 | 35.5µM* | 0.9%[88.5 µM] | 39.8µM* | 3.7%[70.6 µM] | i
O=C(NC1CCCCC1)c1ccc2nnc(CC3CC3)n2c1 | -25.2%[138 µM] | i | -13.5%[172 µM] | / | /
COCCc1noc(-c2ccccc2OC2CN(C(=O)c3ccc(C)nc3)C2)n1 | 2.6% | 2.5% | 4.5% | 5.1% | i
Cn1ncc2c(C(=O)NCc3cccc(C(F)(F)F)c3)cc(-c3ccc(C(F)(F)F)cc3)nc21 | -1.7% | / | -7.2% | / | /
COC(=O)[C@@H]1Cc2c([nH]c3ccccc23)[C@H]2C[C@@H](NCCCn3ccnc3)C[C@@H](c3ccc(F)cc3)N21 | 25.1µM* | 4.0% | 25.1µM* | -2.0% | i
CC(C)NC(=O)c1ccc2nc(-c3cccnc3)oc2c1 | -10.3%[138 µM] | i | -23.0%[172 µM] | / | /
CN1CCN(Cc2nc(C3(O)CCN(Cc4ccccc4)CC3)cs2)CC1 | ? | 0.7%[88.5 µM] | ? | 2.8%[70.6 µM] | i
C=CCO[C@@H]1CCN2C(=O)c3cc(-c4cccc(C(F)(F)F)c4)ccc3NC(=O)[C@H]12 | ? | -8.5%[88.5 µM] | 70.8µM* | -0.6%[70.6 µM] | i
OC1CCC(NCc2ccc(-c3cnc4c(OCc5ccccc5)nccn34)cc2)CC1 (configuration not stated) | 22.4µM* | -2.0%[88.5 µM] | 50.1µM* | 3.6%[70.6 µM] | i
Cc1noc(C)c1S(=O)(=O)N1CCC(Oc2ccc(-c3noc(C(C)C)n3)cc2)C1 (configuration not stated) | -27.7% | -9.8% | 20µM* | / | /
CC(C)(C)c1ccc(-c2cc(C[C@H]3CNCC[C@H]3CC(=O)NCCN3CCOCC3)no2)cc1 | 50.1µM* | -1.6% | 39.8µM* | -2.3% | i
Cc1nn2c(c1-c1ccccc1C(C)C)N(Cc1ccc(C(=O)O)s1)CCC2 | ? | i | ? | -8.2%[70.6 µM] | i
CCN1c2cc(C(=O)Nc3ccc(F)c(Cl)c3)ccc2C(=O)N2CCCC21 (configuration not stated) | ? | 0.9% | ? | -5.3% | i
COCCCNC(=O)N1CCC(N2C(=O)C3(CCCC3)C2c2ccccc2)CC1 (configuration not stated) | -15.1% | i | i | / | /
Cc1ccc(C(CC(=O)Nc2ccc(F)cc2)c2c[nH]c3ccccc23)cc1 (configuration not stated) | 44.7µM* | i | ? | -26.2% | i
O=C(c1ccc(C(F)(F)F)cc1)N1CCCN(c2ccnc3ccnn23)CC1 | ? | i | 22.4µM* | / | /
Fc1ccccc1CC1CCN(CC2[C@H]3CNC[C@@H]23)CC1 (some centres not stated) | 35.5µM* | i | ? | 4.1% | i
COc1ccccc1-c1cccc(CN2CCC(NC(=O)c3ccccc3Cl)CC2)c1 | ? | -1.5% | 79.4µM* | / | /
O=C(NC1CCCN(c2cc(-c3ccccc3)[nH]n2)C1)c1cccc(F)c1 (configuration not stated) | ? | ? | 25.1µM* | 0.0% | ?
CCOC(=O)C1(Cc2ccccc2C)CCCN(Cc2nccn2CC)C1 (configuration not stated) | ? | -7.8% | ? | -12.2% | i
COc1ccc(-c2ccc3ncc(Nc4ccccc4C)n3n2)cn1 | 89.1µM* | i | ? | -1.2%[70.6 µM] | i
COc1ccc(F)cc1-c1cccc(C(=O)NCC(=O)NCc2ccc3c(c2)OCO3)c1 | ? | / | 50.1µM* | / | /

Assay outcomes deposited in PubChem BioAssay by National Center for Advancing Translational Sciences (NCATS).
